CYP2C19 activ = human CYP2C19 activators, primary screen, biochemical, luminescence. AID 1025, 2008. activation factor at 5 µM. Cytochrome P450 2C19 (Homo sapiens), P33261. 96,000 tested, under 10 active. recombinant CYP2C19, luciferin-H EGE luminescence; active compounds read high; 0 = fully inhibited enzyme, 1 = untreated enzyme;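 active = activation factor of at least 2 at 5 µM in the primary screen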
Target sequence (P33261 whole entry, looked up): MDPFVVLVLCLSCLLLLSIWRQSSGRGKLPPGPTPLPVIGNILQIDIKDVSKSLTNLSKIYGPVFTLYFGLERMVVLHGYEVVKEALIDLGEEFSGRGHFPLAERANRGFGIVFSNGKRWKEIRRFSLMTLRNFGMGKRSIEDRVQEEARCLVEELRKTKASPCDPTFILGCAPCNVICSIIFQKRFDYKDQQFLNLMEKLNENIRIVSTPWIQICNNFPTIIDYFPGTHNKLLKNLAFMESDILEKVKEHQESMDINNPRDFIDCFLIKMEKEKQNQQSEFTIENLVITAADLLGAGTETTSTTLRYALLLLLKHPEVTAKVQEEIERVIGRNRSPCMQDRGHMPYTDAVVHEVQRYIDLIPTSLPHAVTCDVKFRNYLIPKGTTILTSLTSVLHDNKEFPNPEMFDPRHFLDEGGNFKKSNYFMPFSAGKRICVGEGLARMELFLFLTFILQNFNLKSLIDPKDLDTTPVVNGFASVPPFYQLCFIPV
CYP2C9 act = human CYP2C9 activators, primary screen, biochemical, luminescence; recombinant CYP2C9, luciferin-H conversion; active compounds read high; factor 1 = untreated enzyme, 0 = blocked; 96,000 compounds, 1.4% hits; activation factor at 5 µM;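 active = activation factor of 2 or more for CYP2C9 at a 5 µM dose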
CYP2C19 inh = blockers of cytochrome P450 2C19 activity – biochemical, luminescence, ADME assay, primary screen; P33261; CYP2C19 Supersomes, luciferin-H EGE luminescence, 30 min; inhibition, % at 5 µM; 96,000 compounds, 21% hits;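 active = CYP2C19 inhibition above a set limit at 5 µM in the primary screen, cut at about 50% in these data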
MRP resist rev = reversal of MRP1-mediated doxorubicin resistance, primary screen, H69AR cells, doxorubicin co-treatment; 85,000 compounds, 0.04% hits; AID 602, 2007; H69AR cells + 2 uM doxorubicin, CellTiter-Glo, 72 h; differential viability (reversal), % at 10 µM;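 active = viability drop by adding the cancer drug above about 55%, with treated viability meeting a 40% cutoff, limit read from the data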;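 note: larger differential means the compound sensitizes cells more to doxorubicin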
CYP2C9 inh = blockers of cytochrome P450 2C9 activity – biochemical, luminescence, ADME assay, primary screen | 96,000 compounds, 20% hits | inhibition, % at 5 µM | P11712 | AID 777, 2007 | CYP2C9 Supersomes, luciferin-H conversion;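 active = blocking of liver enzyme CYP2C9 beyond about 50% at 5 µM, limit read from the data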
MRP1 act = H69AR viability gain despite doxorubicin, primary screen, MRP-1 activator project, H69AR cells, CellTiter-Glo | viability rescue | viability increase, % at 10 µM | 140,000 compounds, 0.61% hits | AID 799, 2007;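 active = viability gain under doxorubicin at or above a set limit, the compound median plus 3 SD, cut at about 4.7% in these data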;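 note: MRP-1 overexpressing cells given doxorubicin 25 µM after compound pretreatment; 18-22 h compound pretreatment then 72 h with doxorubicin before readout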
A number is an active result; n = inactive; x = not tested or not shown. Most compounds without a hit are left out; they make up all but 21% or so of the library.

SMILES | CYP2C19 activ | CYP2C9 act | CYP2C19 inh | MRP resist rev | CYP2C9 inh | MRP1 act
COC(=O)c1c(NC(=O)CN2CCC3(O)CCCCC3C2c2ccc(OC)cc2OC)sc(C)c1C (stereo unspecified) | x | x | x | x | x | n
C=CCSc1n[nH]c2nc3c(c(=O)n12)C1(CCCC1)Cc1ccccc1-3 | n | n | n | x | n | n
NNc1nnc(-c2ccccc2)c(-c2ccccc2)n1 | n | n | 88 | n | 79 | n
Cc1ccc2[nH]c(=O)c(CN(CCCN3CCOCC3)C(=O)Nc3cccc(Cl)c3)cc2c1 | x | x | x | n | x | n
CCOc1cc(OCC)cc(C(=O)Nc2cccc(C(C)=O)c2)c1 | x | x | x | x | x | n
COc1ccc(S(=O)(=O)Nc2cc(Cl)ccc2OC)cc1 | n | n | 99.3 | n | n | n
CCc1cccc(NC2c3ccccc3C(=O)N2c2ccc(C)cn2)c1 (stereo unspecified) | n | n | 84.9 | n | 50.5 | n
c1ccc(CCCc2nc(-c3ccccn3)no2)cc1 | n | n | 65.2 | n | n | n
CNc1ncc(C(=O)c2ccc(Cl)cc2)s1 | n | n | 65.4 | x | n | n
O=C(O)CC(c1ccc(Cl)cc1)n1cccc1 (stereo unspecified) | n | n | n | n | n | n
COC(=O)c1cc(=O)n(-c2ccccc2)c(=Nc2ccccc2)s1 | x | x | x | x | x | n
O=c1c(Cl)c(N2CCN(c3ccc(F)cc3)CC2)cnn1C12CC3CC(CC(C3)C1)C2 | x | x | x | x | x | n
O=C(Cc1ccccc1)Nc1c2c(nn1-c1cccc(Cl)c1)CS(=O)(=O)C2 | n | n | 55 | n | n | n
O=c1c(-c2nnc(SCc3ccc(Cl)cc3Cl)o2)cccn1Cc1ccccc1 | n | n | 75.8 | x | 65.6 | n
COc1ccc(C(=O)c2ccc(CC#N)s2)cc1 | n | n | 56.2 | x | n | n
Cc1occc1-c1nnc(SCC(=O)Nc2nccs2)n1Cc1ccco1 | n | n | 72 | n | 55 | n
C=CCNC(=O)c1onc(CSc2ccc(OC)cc2)c1C(=O)O | n | n | n | x | 51.6 | n
O=C(CS(=O)(=O)c1ccccc1)Nc1nc(-c2ccccc2)cs1 | n | n | 76 | n | 98 | n
CCOCCCn1c(SCC(=O)NCc2ccco2)nc2c(sc3ccccc32)c1=O | n | n | n | n | 65.5 | n
Cc1nc2ccc(S(=O)(=O)NC(C(=O)NCc3ccc4c(c3)OCO4)C(C)C)cc2s1 (stereo unspecified) | n | n | 51 | n | n | n
CCOC(=O)c1c(C)[nH]c(C(=O)OCC(=O)Nc2cc(C)c(Cl)cc2OC)c1C | n | n | n | x | n | n
CCOc1ccc(NC(=O)c2ccccc2NS(=O)(=O)c2ccc(F)cc2)c([N+](=O)[O-])c1 | x | x | x | x | x | n
CC(CCc1ccccc1)NC(=O)N1CCOCC1 (stereo unspecified) | x | x | x | x | x | n
O=C(c1ccc(CNS(=O)(=O)c2ccccc2)cc1)N1CCN(Cc2ccccc2)CC1 | n | n | n | n | n | n
Cc1ccc(NC(=O)c2ccc(CSc3nnc(C)s3)cc2)c(C)c1 | n | n | n | x | n | n
SMILES | CYP2C19 activ | CYP2C9 act | CYP2C19 inh | MRP resist rev | CYP2C9 inh | MRP1 act
COc1ccc(CCNC(=O)COC(=O)/C=C/c2ccc(OC)c(OC)c2)cc1 | x | x | x | x | x | n
CCOC(=O)C1=C(C)NC(=O)C(C(N)=O)C1c1ccccc1 (stereo unspecified) | n | n | n | n | n | n
CCC(C)n1c(SCC(=O)NC(=O)Nc2ccc3c(c2)OCCO3)nc2ccccc2c1=O (stereo unspecified) | n | n | n | x | 90 | n
COc1ccc(N(C(=O)c2cccc([N+](=O)[O-])c2)S(=O)(=O)c2ccc3c(c2)n(C)c(=O)n3C)cc1 | n | n | n | x | n | n
CC(NC(=O)COC(=O)CCNC(=O)c1ccco1)C12CC3CC(CC(C3)C1)C2 (stereo unspecified) | n | n | 51 | n | 56 | n
CCSc1nnc(NC(=O)CSc2nc3c(c(=O)n2C)SC(C)C3)s1 (stereo unspecified) | n | n | n | n | 62 | n
c1ccc(C2Nc3ccccc3-c3nc4ccccc4n32)cc1 (stereo unspecified) | n | n | n | n | 71.1 | n
CNCc1ccccc1Sc1cccc(O)c1 | x | x | x | x | x | n
O=C(NCc1ccc2c(c1)OCO2)C1CCN(S(=O)(=O)c2ccc(Br)s2)CC1 | n | n | 65 | n | n | n
O=C(c1ccc2ccccc2c1)N1CCN(c2ccccc2)CC1 | n | n | 62.5 | n | n | n
Fc1ccc(C(CCCn2nnc(-c3cccnc3)n2)c2ccc(F)cc2)cc1 | n | n | 58.7 | n | 58.7 | n
Cc1ccc(-c2nnc(N3CCCCC3)c3ccccc23)cc1S(=O)(=O)N1CCN(C)CC1 | n | n | n | n | 58 | n
Cn1c(=O)[nH]c(=O)c2[nH]c(N(Cc3ccccc3)Cc3ccccc3)nc21 | n | n | n | n | 56 | n
O=C(CN1c2ccccc2Sc2ccccc21)NNC(=S)Nc1ccc(Cl)cc1Cl | n | n | n | x | 80.0 | n
O=C(NC1CCCCC1)C(c1cccnc1)N(C(=O)CCl)c1cccc(Cl)c1 (stereo unspecified) | x | x | x | x | x | n
Oc1ccccc1C1=Nc2ccccc2N=C(c2cccs2)C1 | n | n | n | x | n | n
O=C(Cc1ccc(Cl)c(Cl)c1)OCC(=O)c1ccc[nH]1 | n | n | 91.2 | n | 51.5 | n
NC(=O)CSc1nc2sc3c(c2c2ncnn12)CCCC3 | n | n | n | n | n | n
O=C(Nc1ccc(Br)cc1F)c1sccc1-n1cccc1 | n | n | n | n | n | n
NC1=NC(c2cccc(O)c2)n2c(nc3ccccc32)N1 (stereo unspecified) | n | n | n | n | n | n
Cc1csc(NC(=O)CSc2nnc3ncccn23)n1 | n | n | n | n | n | n
S=C(Nc1ccc2c(c1)OCO2)NC1CCN(Cc2ccccc2)CC1 | n | n | n | n | n | n
CC(C)[C@H]1CC[C@@H](C)C(C(=O)c2ccccc2)C1=O (stereo partly specified) | x | x | x | x | x | n
COc1ccc(CC(=O)Nc2nccs2)cc1OC | x | x | x | x | x | n
Cc1cc(C)n(C(=O)c2ccc(C)c(S(=O)(=O)N3CCCCC3)c2)n1 | n | n | 91 | n | 91 | n
COc1ccc(NC(=O)COc2ccc(N(C)S(=O)(=O)c3ccc(C)cc3)cc2)cc1 | x | x | x | x | x | n
O=C(CCN1C(=O)c2ccccc2C1=O)Nc1ccc(F)cc1F | n | n | n | n | n | n
O=S(=O)(c1ccccc1)N(C1=NCCS1)S(=O)(=O)c1ccccc1 | n | n | n | n | n | n
